Test results from article PMC5540273 (PLoS ONE, 2017).

Assays:
Conditions in all cases: concentration: 1 μM, replicates: in singlicate; n = 1
[1] = tested on: CHEK1
[2] = tested on: CHEK2
[3] = tested on: CIT
[4] = tested on: CLK1
[5] = tested on: CLK2
[6] = tested on: CLK3
[7] = tested on: CLK4
[8] = tested on: CSF1R-autoinhibited
[9] = tested on: CSF1R
[10] = tested on: CSK
[11] = tested on: CSNK1A1L
[12] = tested on: CSNK1A1
[13] = tested on: CSNK1D
[14] = tested on: CSNK1E
[15] = tested on: CSNK1G1
[16] = tested on: CSNK1G2
[17] = tested on: CSNK1G3
[18] = tested on: CSNK2A1
[19] = tested on: CSNK2A2
[20] = tested on: T1, CTK
T1 construct: gene MATK
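Also: KINOMEscan kinase panel screen.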

With `O=C1Cc2cc(Nc3nc(NCc4cccc(S(=O)(=O)C(F)(F)F)c4)ncc3C(F)(F)F)ccc2N1` the “%Inh” value [1] was 0%, the “%Inh” value [2] was 0% and the “%Inh” value [3] was 0%. For the same compound, the “%Inh” value [4] was 0%, the “%Inh” value [5] was 0% and the “%Inh” value [6] was 0%. For the same compound, the “%Inh” value [7] was 0%, the “%Inh” value [8] was 0% and the “%Inh” value [9] was 9%. For the same compound, the “%Inh” value [10] was 3%, the “%Inh” value [11] was 0% and the “%Inh” value [12] was 12%. The “%Inh” value [13] was 0%, the “%Inh” value [14] was 0% and the “%Inh” value [15] was 11%. The “%Inh” value [16] was 0%, the “%Inh” value [17] was 0% and the “%Inh” value [18] was 12%. For the same compound, the “%Inh” value [19] was 5% and the “%Inh” value [20] was 5%.

With `NS(=O)(=O)c1cccc(-c2ccc3nccc(-c4cccc(S(N)(=O)=O)c4)c3c2)c1` [GW867253] the “%Inh” value [1] was 0%, the “%Inh” value [2] was 0% and the “%Inh” value [3] was 0%. The “%Inh” value [4] was 0%, the “%Inh” value [5] was 25% and the “%Inh” value [6] was 0%. The “%Inh” value [7] was 1%, the “%Inh” value [8] was 0% and the “%Inh” value [9] was 0%. The “%Inh” value [10] was 0%, the “%Inh” value [11] was 0% and the “%Inh” value [12] was 0%. For the same compound, the “%Inh” value [13] was 0%, the “%Inh” value [14] was 12% and the “%Inh” value [15] was 0%. For the same compound, the “%Inh” value [16] was 0%, the “%Inh” value [17] was 0% and the “%Inh” value [18] was 0%. The “%Inh” value [19] was 22% and the “%Inh” value [20] was 31%.

In the case of `Cl.Nc1ncnc2occ(-c3ccc(NC(=O)Nc4cc(C(F)(F)F)ccc4F)cc3)c12` [SB-707548], the “%Inh” value [1] is reported as 6%, the “%Inh” value [2] is reported as 45% and the “%Inh” value [3] is reported as 82%. For the same compound, the “%Inh” value [4] was 69%, the “%Inh” value [5] was 11% and the “%Inh” value [6] was 13%. For the same compound, the “%Inh” value [7] was 69%, the “%Inh” value [8] was 90.7% and the “%Inh” value [9] was 99.9%. The “%Inh” value [10] was 20%, the “%Inh” value [11] was 11% and the “%Inh” value [12] was 10%. The “%Inh” value [13] was 32%, the “%Inh” value [14] was 25% and the “%Inh” value [15] was 16%. For the same compound, the “%Inh” value [16] was 0%, the “%Inh” value [17] was 32% and the “%Inh” value [18] was 0%. The “%Inh” value [19] was 0% and the “%Inh” value [20] was 4%.

In the case of `CC(C)Oc1ccc2c(-c3ccnc(Nc4ccc(N5CCN(C)CC5)cc4)n3)cnn2n1` [GW696155], the “%Inh” value [1] is reported as 0%, the “%Inh” value [2] is reported as 67% and the “%Inh” value [3] is reported as 98.7%. For the same compound, the “%Inh” value [4] was 97%, the “%Inh” value [5] was 96.8% and the “%Inh” value [6] was 1%. For the same compound, the “%Inh” value [7] was 93.7%, the “%Inh” value [8] was 58% and the “%Inh” value [9] was 65%. For the same compound, the “%Inh” value [10] was 34%, the “%Inh” value [11] was 0% and the “%Inh” value [12] was 46%. For the same compound, the “%Inh” value [13] was 37%, the “%Inh” value [14] was 28% and the “%Inh” value [15] was 28%. The “%Inh” value [16] was 0%, the “%Inh” value [17] was 19% and the “%Inh” value [18] was 94.6%. For the same compound, the “%Inh” value [19] was 98.9% and the “%Inh” value [20] was 0%.

`COC(=O)Nc1nc2cc(Oc3ccc(NC(=O)Nc4cc(F)ccc4F)cc3)ccc2[nH]1.Cl` [GW701424] was tested, and the “%Inh” value [1] was 0%, the “%Inh” value [2] was 21% and the “%Inh” value [3] was 99%. For the same compound, the “%Inh” value [4] was 29%, the “%Inh” value [5] was 0% and the “%Inh” value [6] was 14%. The “%Inh” value [7] was 40%, the “%Inh” value [8] was 50% and the “%Inh” value [9] was 99.7%. The “%Inh” value [10] was 0%, the “%Inh” value [11] was 13% and the “%Inh” value [12] was 0%. For the same compound, the “%Inh” value [13] was 9%, the “%Inh” value [14] was 26% and the “%Inh” value [15] was 0%. For the same compound, the “%Inh” value [16] was 0%, the “%Inh” value [17] was 21% and the “%Inh” value [18] was 0%. The “%Inh” value [19] was 6% and the “%Inh” value [20] was 0%.

`CSc1ccc(-c2cc3ncnc(SCC(=O)O)c3s2)cc1` was tested, and the “%Inh” value [1] was 0%, the “%Inh” value [2] was 2% and the “%Inh” value [3] was 1%. The “%Inh” value [4] was 0%, the “%Inh” value [5] was 0% and the “%Inh” value [6] was 0%. The “%Inh” value [7] was 0%, the “%Inh” value [8] was 17% and the “%Inh” value [9] was 18%. The “%Inh” value [10] was 0%, the “%Inh” value [11] was 11% and the “%Inh” value [12] was 21%. The “%Inh” value [13] was 0%, the “%Inh” value [14] was 0% and the “%Inh” value [15] was 1%. For the same compound, the “%Inh” value [16] was 0%, the “%Inh” value [17] was 0% and the “%Inh” value [18] was 22%. For the same compound, the “%Inh” value [19] was 17% and the “%Inh” value [20] was 14%.

In the case of `COc1ccc(Nc2ncc(C#N)c(Nc3ccccc3C(N)=O)n2)cc1N1CCN(C)CC1.Cl` [GSK1558669], the “%Inh” value [1] is reported as 100%, the “%Inh” value [2] is reported as 78% and the “%Inh” value [3] is reported as 69%. The “%Inh” value [4] was 99.8%, the “%Inh” value [5] was 99.3% and the “%Inh” value [6] was 85%. For the same compound, the “%Inh” value [7] was 99.7%, the “%Inh” value [8] was 67% and the “%Inh” value [9] was 99.9%. For the same compound, the “%Inh” value [10] was 85%, the “%Inh” value [11] was 97.3% and the “%Inh” value [12] was 82%. The “%Inh” value [13] was 66%, the “%Inh” value [14] was 78% and the “%Inh” value [15] was 50%. For the same compound, the “%Inh” value [16] was 0%, the “%Inh” value [17] was 27% and the “%Inh” value [18] was 99.7%. The “%Inh” value [19] was 99.9% and the “%Inh” value [20] was 56%.

With `Cc1cccc(-c2nc(-c3ccc(S(C)(=O)=O)cc3)sc2-c2ccncc2)c1` the “%Inh” value [1] was 0%, the “%Inh” value [2] was 1% and the “%Inh” value [3] was 9%. For the same compound, the “%Inh” value [4] was 0%, the “%Inh” value [5] was 0% and the “%Inh” value [6] was 0%. The “%Inh” value [7] was 11%, the “%Inh” value [8] was 0% and the “%Inh” value [9] was 9%. The “%Inh” value [10] was 8%, the “%Inh” value [11] was 9% and the “%Inh” value [12] was 18%. For the same compound, the “%Inh” value [13] was 16%, the “%Inh” value [14] was 36% and the “%Inh” value [15] was 0%. The “%Inh” value [16] was 20%, the “%Inh” value [17] was 0% and the “%Inh” value [18] was 0%. For the same compound, the “%Inh” value [19] was 14% and the “%Inh” value [20] was 0%.
